Most compounds without a hit are left out; they make up all but 2.7% or so of the library.
CHT PAM: CHT positive allosteric modulators, primary screen, cell-based, membrane potential dye, choline EC20 | CHT-expressing cells; stronger effect = higher value; LV-AA mutant CHT in HEK293 cells | B-score at 10 µM | 310,000 tested, 0.49% active | AID 488977, 2010;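 active means initial fluorescence not abnormally high and integrated response B-score, plate-corrected, over 3 SD above library mean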
IDE inh: human IDE inhibitors in live cells, primary screen, fluorescence polarization, HEK cells, FAbetaB substrate | inhibition, % at 5.59 µM | FAbetaB cleavage | Insulin-degrading enzyme (Homo sapiens), P14735 | 320,000 tested, 0.41% active | AID 434962, 2010;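 active means percent inhibition above the average of all tested compounds plus 3 SD, set per screening campaign, cut at about 16% in these data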;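 further: IDE supplied by intact live HEK cells; FP after avidin binding of uncleaved biotin substrate so inhibition keeps polarization high; 0% = DMSO wells and 100% = 60 µM reference IDE inhibitor Ii1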
CHT inh: inhibitors of human choline transporter CHT. High affinity choline transporter 1 (Homo sapiens), Q9GZV3. CHT-expressing cells, membrane potential dye, choline response; stronger effect = lower value. B-score at 10 µM. 310,000 tested, 0.86% active;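 active means B-score over 3 SD under the library average, and starting fluorescence ratio not unusually high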;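 further: choline stimulus applied at its EC90 after an EC20 pre-addition; B-score computed on integrated fluorescence ratio after choline addition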
IDE cell activ: human IDE activators in live cells, primary screen, fluorescence polarization, HEK cells, FAbeta-B substrate | Insulin-degrading enzyme (Homo sapiens), P14735 | FAbeta-B cleavage; 0% vehicle, 100% cell-free pure enzyme wells | activation, % at 5.96 µM | 340,000 tested, 0.073% active | AID 493087, 2011;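 active means activation above the mean of all tested compounds plus 3 SD, set per screening campaign, cut at about 17% in these data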
ANO1 block: TMEM16A chloride channel inhibitors, primary screen, cell-based, HTS; HEK293 TMEM16A/YFP iodide influx fluorescence, ionomycin; AID 588511, 2011; 310,000 tested, 1.2% active; normalized B-score (activity score, 25-100; higher = stronger inhibition) at 10 µM;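 active means ratio plate-corrected score three or more library SD toward inhibition, starting fluorescence score within five deviations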;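 further: score derived from kinetic fluorescence span divided by baseline fluorescence per well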
Target sequence (Q8BHY3 whole entry, looked up): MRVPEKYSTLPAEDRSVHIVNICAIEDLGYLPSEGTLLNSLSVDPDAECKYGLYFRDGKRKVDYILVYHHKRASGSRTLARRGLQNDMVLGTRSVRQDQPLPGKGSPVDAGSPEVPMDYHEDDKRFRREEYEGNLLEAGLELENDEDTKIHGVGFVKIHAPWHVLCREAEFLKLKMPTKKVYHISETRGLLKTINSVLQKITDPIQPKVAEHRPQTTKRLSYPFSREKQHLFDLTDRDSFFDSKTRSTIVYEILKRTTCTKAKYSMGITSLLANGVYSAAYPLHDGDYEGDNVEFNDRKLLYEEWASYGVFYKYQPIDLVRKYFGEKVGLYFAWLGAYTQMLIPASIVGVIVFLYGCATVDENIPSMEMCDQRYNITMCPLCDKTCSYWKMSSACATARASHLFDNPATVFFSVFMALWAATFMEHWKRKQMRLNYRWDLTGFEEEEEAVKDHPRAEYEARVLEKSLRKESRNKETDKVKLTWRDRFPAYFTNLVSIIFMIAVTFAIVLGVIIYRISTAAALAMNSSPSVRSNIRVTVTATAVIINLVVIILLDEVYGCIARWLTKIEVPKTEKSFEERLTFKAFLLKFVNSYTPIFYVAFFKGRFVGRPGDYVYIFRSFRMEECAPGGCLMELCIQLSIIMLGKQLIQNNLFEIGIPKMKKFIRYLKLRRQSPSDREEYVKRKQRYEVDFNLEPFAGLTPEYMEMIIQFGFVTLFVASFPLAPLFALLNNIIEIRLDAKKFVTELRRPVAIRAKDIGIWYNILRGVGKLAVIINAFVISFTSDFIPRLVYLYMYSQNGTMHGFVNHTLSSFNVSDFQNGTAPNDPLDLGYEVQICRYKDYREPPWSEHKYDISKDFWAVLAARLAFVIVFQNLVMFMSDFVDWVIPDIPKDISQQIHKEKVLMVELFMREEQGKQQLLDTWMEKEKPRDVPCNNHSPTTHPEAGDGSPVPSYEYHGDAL
TMEM16A act: TMEM16A chloride channel activators or potentiators, primary screen, cell-based, HTS; HEK293 TMEM16A/YFP-H148Q/I152L, iodide quench fluorescence; stronger effect = lower value; B-score at 10 µM; 340,000 tested, 0.3% active; AID 623877, 2012;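 active means fluorescence-ratio B-score plate-corrected deviation score at least 3 library SD below zero, with starting fluorescence score within 5 deviations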;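 further: channel opened by trigger with iodide after compound preincubation; score built on the fluorescence ratio of max minus min over baseline; more negative score means more quench and so TMEM16A activation or potentiation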
CHT block conf: CHT inhibitors, confirmation, cell-based, membrane potential dye, duplicate; CHT activity remaining % of control (stronger effect = lower value), % at 10 µM; shares compounds with CHT inh; CHT-expressing cells, choline membrane potential dye; LV-to-AA substituted CHT, HEK293 cells; 2,400 tested, 70% active;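 active means choline transporter activity left, mean of duplicates at 10 µM, below buffer-only control mean minus 3 SD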;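 further: depolarization triggered by choline at its EC90 following an EC20 pre-addition; 0% = hemicholinium-3 full block and 100% = buffer-only control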
HEK293 MPD ctr: membrane potential effects in parental HEK293, counter-screen for CHT inhibitor project, cell-based, membrane potential dye; shares compounds with CHT inh; choline response; active = decrease or increase beyond buffer ±3SD; membrane potential ratio readout (active if shifted either direction beyond buffer ±3SD; no single direction) at 10 µM; 2,400 tested, 4% active; AID 493222, 2011;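 further: parental cells lack the transporter so any hit is non-specific; ratio is peak minus trough fluorescence over baseline after EC90 choline challenge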
* marks the source's active call; other numbers are inactive results; i = inactive; nt = no result given.

SMILES | CHT PAM | IDE inh | CHT inh | IDE cell activ | ANO1 block | TMEM16A act | CHT block conf | HEK293 MPD ctr
CCOC(=O)C1=CCN(Cc2ccccc2)CC1 | i | -1.2 | i | 8.1 | i | i | nt | nt
Cc1ccc(S(=O)(=O)N2CCC(C(=O)C3C(=O)CC(C)(C)CC3=O)CC2)cc1 | i | 0.7 | -6.37* | 10.3 | i | i | i | i
Cc1ccc(SCC2=NN(c3nc(C)cc(C)n3)C(=O)C2)cc1 | i | 7.2 | -6.46* | 6.7 | i | i | 23.4%* | i
O=c1c2ccccc2nc(-c2ccccc2)n1Cc1ccco1 | i | 7.2 | -6.04* | 1.4 | i | i | 69.8%* | i
Cc1ccc(S(=O)(=O)N2[C@@H](c3ccc(F)cc3)C(C(=O)O)=CC[C@H]2c2ccc(C(C)C)cc2)cc1 | i | 1.7 | -6.31* | -0.7 | 100* | i | 65.2%* | i
Nc1ncnc2c1ncn2[C@@H]1O[C@H](CNCC(O)CO)[C@@H](O)[C@H]1O (some centres not stated) | nt | nt | nt | 6.1 | nt | nt | nt | nt
O=C1NC(=Nc2ccccc2Cl)S/C1=C\c1cccc([N+](=O)[O-])c1O | i | 4.8 | -5.03* | 4.3 | 25* | i | 38.5%* | i
C=CCNC(=O)C1CC(=O)N(c2ccc(Br)cc2)C1 (configuration not stated) | i | 1.6 | i | 2.2 | i | i | nt | nt
Cc1cccc(C)c1NC(=O)CN1C(=O)S/C(=C\c2cccn2-c2cccc(C(=O)O)c2)C1=O | i | 8.7 | i | 3.2 | i | i | nt | nt
Cc1nc(CCN2C(=O)c3ccccc3C2=O)cs1 | i | -1.4 | i | 6.7 | i | i | nt | nt
COc1ccc(-c2cc(C(=O)NCCCN3CCOCC3)c3cc(C(C)C)ccc3n2)cc1 | i | -2.2 | -7.41* | 2.0 | i | i | 50.5%* | i
O=C(c1ccc(CN2CCc3ccccc3C2)cc1)N1CCCCC1 | i | 4.8 | i | -1.2 | i | i | nt | nt
Cn1c(=O)c2c(nc(SCC(=O)N3CCCCCC3)n2C)n(C)c1=O | i | 1.3 | -5.74* | -4.1 | i | i | i | i
Cc1ccc(C(=O)NNC(=S)NC(=O)COc2ccccc2)cc1 | i | 8.4 | -6.08* | 1.6 | 25* | i | i | i
CC1(C)CC2CC(C)(CN2C(=O)CCCN2C(=O)c3ccccc3C2=O)C1 (configuration not stated) | i | 0.7 | -6.78* | -2.5 | i | i | 48.2%* | i
O=C(NCCc1ccc(Cl)cc1Cl)c1cncc(Br)c1 | i | 0.3 | i | 0.7 | i | i | nt | nt
Cc1ccc2c(c1)C1CN(C)CCC1N2C(=O)c1ccccc1NS(=O)(=O)c1cccc(C(F)(F)F)c1 (configuration not stated) | i | -0.4 | -6.92* | 4.8 | i | i | 36.9%* | i
C/C(CC(=O)Nc1ccc(N(C)C)cc1)=N\NC(=O)c1ccc(Cl)cc1 | i | 2.2 | i | -3.8 | i | i | nt | nt
Cc1nonc1NC(=O)CSc1ccc(-c2ccccc2)nn1 | i | 0.1 | -7.98* | 0.1 | i | nt | 23.3%* | i
CNC(=O)COC(=O)c1ccc(Cl)c(S(N)(=O)=O)c1 | i | -0.6 | i | 3.4 | i | i | nt | nt
Cc1ccc(C)c(S(=O)(=O)N2CCN(C(=O)C3CCN(C(=O)c4ccc(F)cc4)CC3)CC2)c1 | i | 2.2 | i | 2.6 | i | i | nt | nt
COc1ccc(OC)c(S(=O)(=O)N2CCN(Cc3ccccc3)CC2)c1 | i | 2.4 | i | 2.8 | i | i | nt | nt

Bioassay records deposited in PubChem BioAssay by several laboratories.
